According to PubChem BioAssay (NCATS):
Records with an inconclusive call do not appear. Unmarked numbers belong to inactive results. Calls follow the shape of the dose curve; as a rule, active = well fitted inhibition curve with a large enough effect; inconclusive = small, poorly fitted or top-dose-only effect; inactive = flat fitted curve, though single readings scatter.

biological target: Calcium and integrin-binding protein 1 (Homo sapiens) (UniProt Q99828); experiment: Primary qHTS for Identification of Calcium Integrin Binding Protein 1 (CIB1) Competitor (AID 1508620); settings: CIB1-GST / FITC-alphaIIb peptide fluorescence polarization; series mostly up to 114 µM; activity change, negative = inhibition: at the top concentration;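 also: GST tagged CIB1 binding a fluorescein labelled alphaIIb integrin peptide tracer; top concentration of the series differs between compounds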
Sequence (Q99828 whole entry, looked up): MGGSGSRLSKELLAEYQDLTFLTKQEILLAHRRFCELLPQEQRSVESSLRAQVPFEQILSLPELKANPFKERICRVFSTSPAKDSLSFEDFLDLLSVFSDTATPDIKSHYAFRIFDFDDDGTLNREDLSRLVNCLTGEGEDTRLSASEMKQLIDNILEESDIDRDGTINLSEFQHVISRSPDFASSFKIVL
Summary of the method: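 CIB1-GST (1 uM final) and compound incubated 15 min at room temperature before adding FITC-alphaIIb peptide tracer (100 nM final). Competition for binding read by fluorescence polarization (ex 480, em 540) after another 15 min at room temperature.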
% is scaled to controls: 0 for no effect and ±100 for the full control effect.

Row | SMILES | activity change, negative = inhibition
1 | C[C@@H]1O[C@@H](O[C@H]2[C@H](OC(=O)[C@]34CCC(C)(C)C[C@H]3C3=CCC5[C@@]6(C)C[C@H](O)[C@H](O[C@@H]7O[C@H](CO)[C@@H](O)[C@H](O)[C@H]7O)[C@@](C)(CO)C6[C@H](O)C[C@@]5(C)[C@]3(C)C[C@H]4O)OC[C@H](O)[C@@H]2O)[C@H](O)[C@H](O)[C@H]1O[C@@H]1OC[C@@H](O)[C@H](O[C@H]2OC[C@](O)(CO)[C@H]2O)[C@H]1O (stereo not given in full) | 3.47% [at 12.4 µM]
2 | CC1=C(COC2OC(CO)C(O)C(O)C2O)C(C(CO)C(=O)O)CC1 (stereo not given) | 0.0538% [at 57.7 µM]
3 | CC1=CC(=O)C2(OC3OC(C)C(O)C(OC(=O)/C=C/c4ccccc4)C3O)C=COC(OC3OC(CO)C(O)C(O)C3O)C12 (stereo not given) | -5.67% [at 30.2 µM]
4 | NC(=O)C(CCC(F)(F)F)N(Cc1ccc(-c2ncon2)cc1F)S(=O)(=O)c1ccc(Cl)cc1 (stereo not given) | -6.29%
5 | O=C1CCC=CC1(O)C(=O)OCc1ccccc1O[C@@H]1O[C@H](CO)[C@@H](O)[C@H](O)[C@H]1O (stereo not given in full) | -8.17% [at 57.7 µM]
6 | O=C1CSc2ccccc2N1Cc1cccc(C(F)(F)F)c1 | -1.02%
7 | C[C@@H]1CC[C@@]2(OC1)O[C@H]1C[C@H]3[C@@H]4CC=C5C[C@@H](O)CC[C@]5(C)[C@H]4CC[C@]3(C)[C@H]1[C@@H]2C | -0.722% [at 57.7 µM]
8 | CC(C)CCC[C@@H](C)[C@H]1CC[C@H]2[C@@H]3CC(=O)[C@H]4C[C@@H](O)CC[C@]4(C)[C@H]3CC[C@]12C | -2.93%
9 | C[C@H](O)[C@H](O)/C=C/c1cccc(O)c1CO | 4.97%
10 | C[C@@H]1O[C@@H](O[C@H]2[C@H](O)[C@@H](O[C@@H]3O[C@H](CO)[C@@H](O)[C@H](O[C@@H]4O[C@H](CO)[C@@H](O)[C@H](O)[C@H]4O)[C@H]3O)[C@H](O[C@H]3CC[C@@]4(C)C(=CC[C@@H]5C4CC[C@@]4(C)C5C[C@@H]5OC6(CC[C@@](C)(CO[C@@H]7O[C@H](CO)[C@@H](O)[C@H](O)[C@H]7O)O6)[C@@H](C)[C@@H]54)C3)O[C@@H]2CO)[C@H](O)[C@H](O)[C@H]1OC1OC(CO)C(O)C(O)C1O (stereo not given in full) | -2.87% [at 12.4 µM]
